Test results taken from PubChem BioAssay (NCI).
Compounds without any hit were thinned out: in the full panel of roughly 83,000, 20% have a hit.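 Method: cells in 96-well plates; compound added at one concentration; 48 h incubation; percent growth measured; values under 10 scored active.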 A number with no mark means an inactive call. The source made the active and inactive calls.

Test system: NCI-H460 lung
Assay: NCI-60 one-dose screen, 48 h (100 = growth as untreated, 0 = no growth, -100 = all killed)
Conditions: 10 µM unless noted

| SMILES | growth |
| --- | --- |
| COc1ccc(N2CCC(=O)NC2=S)cc1 | 104% |
| Oc1c(Cl)cc(Cl)c2ccc(Cn3cc(-c4cc(F)cc(F)c4)nn3)nc12 | 104% |
| CO/N=C(/C)c1ccc(NC(=O)CSc2nnc(-c3ccncc3)n2-c2ccccc2)cc1 | 15.9% |
| O=C1c2cccnc2C(=O)c2c1c(C(=O)NCCn1ccnc1)c1ccccn21 | -41.3% (active) |
| O=C1NC(=O)c2c1c1c3ccccc3ccc1c1[nH]c3ccc(Br)cc3c21 | 3.5% (active) |
| Cc1ccc(-c2nc3nc(-c4ccccc4)nc(N4CCNCC4)c3o2)cc1 | -72.4% (active) |
| CC(C)(C)n1cc(-c2ccnc(NCCNS(=O)(=O)c3cccc(F)c3)c2)c(-c2ccccc2)n1 | 90.7% |
| Cc1c(-n2nnc(-c3nc4ccccc4s3)c2N)c(=O)n(-c2ccccc2)n1C | 103% |

Test system: HOP-92 NSCLC
Assay: as above
Conditions: 10 µM unless noted

| SMILES | growth |
| --- | --- |
| Cc1ccc(Cl)cc1Nc1nc(C(F)(F)F)ccc1C(=O)N/N=C/c1cccnc1 | 11.3% |
| Fc1ccc(-c2nn(-c3ccccc3)cc2-c2nc3ccccc3o2)cc1 | 91.2% |
| CCOC(=O)C(=Cc1cccc(Br)c1)C(=O)OCC | 12.9% |
| COc1cccc(NC(=O)Cn2cc(CN3CCN(c4ccnc5cc(Cl)ccc45)CC3)nn2)c1 | 41.2% |
| CCOC(=O)c1cc2c(=O)oc3ccccc3c2oc1=O | 49.4% |
| O=C(Nc1cc(Cl)ccc1O)c1ccc(Nc2ccnc(C(F)(F)F)c2)cc1 | 86% |
| C=C(C)[C@@H]1CC[C@]2(C(=O)O)CC[C@]3(C)[C@H](CC[C@@H]4[C@@]5(C)C[C@@H](Cc6cn(CCO[C@@H]7O[C@H](COC(C)=O)[C@H](OC(C)=O)[C@H](OC(C)=O)[C@H]7OC(C)=O)nn6)[C@H](O)C(C)(C)[C@@H]5CC[C@]43C)[C@@H]12 | -3.81% (active) |
| CC(C)CCC[C@@H](C)[C@H]1CC[C@H]2[C@@H]3CC=C4C[C@@H](C(C(=O)O)C(=O)O)CC[C@]4(C)[C@H]3CC[C@]12C | 8.17% (active) |
| C#CCOc1ccc2ncnc(Nc3ccc(NC(=O)CCl)cc3)c2c1 | -7.62% (active) |
| CCOC(=O)C1=C(NC)OCC1=O | 83.5% |
| COC(=O)c1c2c(c(C)[n+]([O-])c1C)C(=O)C=C(NCc1ccc(Br)cc1)C2=O | -53.8% (active) |
| CCN(CC)CCOc1ccc(-c2c(-c3ccccc3)c(=O)oc3ccccc23)cc1 | 84.3% |
| c1cnc2[nH]cc(-c3csc(-c4cn(CCCN5CCOCC5)c5ccccc45)n3)c2c1 | 12% |
| S=C1CCSC(=S)N1CCCN1C(=S)CCSC1=S | 106% |
| C=C1C(=O)O[C@H]2[C@H]1CC/C(COC(=O)NCc1cc[nH]c1)=C\CC[C@@]1(C)O[C@@H]21 | 37.2% |
| CN(C)CCCC1(c2ccc(F)cc2)OCc2cc(-c3cccc4[nH]ccc34)ccc21 (configuration not stated) | 30.6% |
| COC(C(=O)[C@@H](O)[C@@H](C)O)[C@@H]1Cc2cc3cc(O[C@H]4C[C@@H](O[C@H]5C[C@@H](O)[C@H](O)C(C)O5)[C@H](O)C(C)O4)c(C)c(O)c3c(O)c2C(=O)[C@H]1O[C@H]1C[C@@H](O[C@H]2C[C@@H](O[C@H]3C[C@@H](O)[C@H](OC)C(C)O3)[C@@H](O)C(C)O2)[C@H](O)C(C)O1 (some centres not stated) | -2.22% (active) |
| CCNc1cc(-c2cccc(OC(F)(F)F)c2)nc2ccc(N3CCCC3)cc12 | -6.27% (active) |
| CCNc1nc(-c2ccc(Cl)c(OC)c2)c(-c2ccnc(NCCCNS(=O)(=O)c3ccc(Cl)cc3)n2)s1 | 20.9% |
| Cc1nc2c(=O)[nH]c(SCC(=O)Nc3cccc(F)c3)nc2[nH]c1=O | 99.9% |
| Cc1ccc(-c2nc3nc(-c4ccc(F)cc4)nc(N4CCNCC4)c3o2)cc1 | 90.8% |
| O=C(/C=C(/C=C/c1cccc2[nH]ccc12)OB(F)F)/C=C/c1cccc2[nH]ccc12 | -27.2% (active) |
| Oc1c(Cl)cc(Cl)c2ccc(Cn3cc(-c4cc(C(F)(F)F)cc(C(F)(F)F)c4)nn3)nc12 | 24.8% |
| CC[C@@H](C(=O)[C@@H](C)[C@@H](O)[C@H](C)[C@@H]1O[C@@H]([C@@H](CC)C(=O)NCCc2ccc(F)cc2)CC[C@@H]1C)C1O[C@]2(C=CC(=O)[C@]3(CC[C@@](C)([C@H]4CC[C@](O)(CC)[C@H](C)O4)O3)O2)[C@H](C)C[C@@H]1C (some centres not stated) | -0.474% (active) |
